Assay results taken from PubChem BioAssay.
Active and inactive are the calls of the source.

Assays:
[1] = test system: PRMT1 (protein arginine N-methyltransferase 1); experiment: PRMT1 binders on small-molecule microarrays, primary screen, biochemical, small-molecule microarray, 635 nm fluorescence (AID 1088); conditions: small-molecule microarray binding, higher = more signal;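 note: binding of Prmt1 protein to compounds spotted on small-molecule microarray slides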
[2] = yeast growth modulation, basal conditions, primary screen, YJM789 clinical isolate, OD600, 24 h (AID 1089);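 note: growth of clinical yeast isolate S. cerevisiae YJM 789 seeded 1000 cells per well; test concentration not given here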; conditions: S. cerevisiae YJM789 growth, higher = more signal, called active from +8 up or from −8 down
[3] = fission yeast growth modulation, primary screen, strain 972, OD600, 24 h, no modulator (AID 1090);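 note: basal condition with compound alone and no growth modifier present; test concentration not given here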; conditions: S. pombe 972 growth, higher = more signal, called active from +8 up or from −8 down
[4] = S. cerevisiae growth modulation with rapamycin, primary screen, strain BY4716, OD600, 96 h (AID 1091); conditions: higher = more signal, called active from +8 up or from −8 down; note: test concentration not given here
[5] = target: Torsin-1A-interacting protein 2 (Homo sapiens) (UniProt Q8NFQ8); experiment: LULL1 binders on small-molecule microarray, primary screen, cell lysate, human LULL1 lysate, 635/667 nm fluorescence (AID 1092); conditions: hLULL1 lysate binding, 635 nm fluorescence, higher = more signal;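 note: probe is lysate of COS7 cells overexpressing human LULL1; score merges per-feature 667 nm fluorescence with signal-to-noise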
[6] = E. coli growth modulation, two-sided OD650, primary screen, E. coli filamentation project, strain DRC41, 24 h (AID 1093); conditions: OD650, 24 h, higher = more signal, called active from +8 up or from −8 down;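 note: MC1000 strain lacking acrAB efflux and sulA so SOS filamentation is blocked; test concentration not given here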
[7] = small-molecule microarray binders of probe aLefty2, primary screen, biochemical, biotinylated probe, 635/667 nm fluorescence (AID 1094); conditions: higher = more signal;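 note: score merges spot fluorescence near 667 nm with spot signal-to-noise ratio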
[8] = test system: Noggin (protein binding on small-molecule microarray); experiment: Noggin binders on small-molecule microarray, primary screen, biochemical, 635/667 nm fluorescence (AID 1095); conditions: 635 nm fluorescence, higher = more signal;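 note: score merges 667 nm feature fluorescence with signal to noise over triplicate slides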
[9] = target: Neurogenic locus notch homolog protein 3 (Homo sapiens) (UniProt Q9UM47); experiment: NOTCH3 binders on small-molecule microarray, primary screen, biochemical, 635/667 nm fluorescence (AID 1096); conditions: NOTCH3 binding, 635 nm fluorescence, higher = more signal
[10] = small-molecule microarray binders of probe aEGFR, primary screen, biochemical, biotinylated probe, 635/667 nm fluorescence (AID 1097); conditions: higher = more signal;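 note: probe is a biotinylated anti-EGFR antibody binding compounds printed on slides; score combines fluorescence near 667 nm and signal to noise of each spot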
[11] = test system: Plasmodium falciparum Sir2 (PF13_0152, Sir2A); experiment: pfSir2 binders on small-molecule microarrays, primary screen, biochemical, small-molecule microarray, 635 nm fluorescence (AID 1098); conditions: small-molecule microarray binding, fluorescence 635 nm; higher = more signal;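 note: score merges spot fluorescence intensity with its signal-to-noise ratio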
[12] = small-molecule microarray binders of probe aDKK1, primary screen, biochemical, biotinylated probe, 635/667 nm fluorescence (AID 1099); conditions: higher = more signal;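 note: score merges 667nm spot fluorescence with signal to noise across triplicate slides; reference of the scale not given here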
[13] = small-molecule microarray binders of probe aCHRDL2, primary screen, biochemical, biotinylated probe, 635/667 nm fluorescence (AID 1100); conditions: higher = more signal
[14] = splicing luciferase reporter signal modulators, primary screen, spliceosome inhibition project, cell-based, HEK293, splice +/- reporter (AID 1101); conditions: luminescence, 24 h, higher = more signal, called active from +8 up or from −8 down;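 note: HEK293 cells carrying a splicing-competent luciferase reporter gene; test concentration not given here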
[15] = target: Fibroblast growth factor 10 (Homo sapiens) (UniProt O15520); experiment: FGF10 binders on small-molecule microarrays, primary screen, biochemical, small-molecule microarray, 635 nm fluorescence (AID 1102); conditions: FGF10 binding, fluorescence 635 nm, higher = more signal
[16] = test system: glycogen synthase kinase-3 (GSK3A per assay name; protocol says GSK3B); experiment: GSK3 binders on small-molecule microarrays, primary screen, biochemical, small-molecule microarray, 635 nm fluorescence, GSK3A (AID 1103); conditions: small-molecule microarray binding, fluorescence 635 nm; higher = more signal; note: the record names both GSK3A and GSK3B
[17] = target: Epidermal growth factor receptor (Homo sapiens) (UniProt P00533); experiment: EGFR binders on small-molecule microarrays, primary screen, biochemical, small-molecule microarray, 635 nm fluorescence (AID 1104); conditions: EGFR binding, higher = more signal;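 note: score merges 667 nm emission intensity with spot signal to noise over triplicate slides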
[18] = target: Follistatin-related protein 3 (Homo sapiens) (UniProt O95633); experiment: FSTL3 binders on small-molecule microarrays, primary screen, biochemical, small-molecule microarray, 635 nm fluorescence (AID 1105); conditions: FSTL3 binding, higher = more signal;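 note: score merges emission near 667 nm and signal to noise per printed spot across three slides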
[19] = target: Dickkopf-related protein 1 (Homo sapiens) (UniProt O94907); experiment: DKK1 binders on small-molecule microarrays, primary screen, biochemical, small-molecule microarray, 635 nm fluorescence scan (AID 1106); conditions: DKK1 binding, higher = more signal;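 note: score merges emission near 667 nm with signal to noise over three replicate slides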
[20] = test system: Inhibin beta A chain (activin A); experiment: INHBA (activin A) binders on microarrays, primary screen, biochemical, small-molecule microarray, 635 nm fluorescence scan (AID 1107); conditions: small-molecule microarray binding, higher = more signal;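 note: mouse activin A protein probed at 4.33 µg/mL on printed slides; score merges bound-protein fluorescence near 667 nm with spot signal-to-noise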

Sequence of Neurogenic locus notch homolog protein 3 (Homo sapiens) (Q9UM47 whole entry, looked up): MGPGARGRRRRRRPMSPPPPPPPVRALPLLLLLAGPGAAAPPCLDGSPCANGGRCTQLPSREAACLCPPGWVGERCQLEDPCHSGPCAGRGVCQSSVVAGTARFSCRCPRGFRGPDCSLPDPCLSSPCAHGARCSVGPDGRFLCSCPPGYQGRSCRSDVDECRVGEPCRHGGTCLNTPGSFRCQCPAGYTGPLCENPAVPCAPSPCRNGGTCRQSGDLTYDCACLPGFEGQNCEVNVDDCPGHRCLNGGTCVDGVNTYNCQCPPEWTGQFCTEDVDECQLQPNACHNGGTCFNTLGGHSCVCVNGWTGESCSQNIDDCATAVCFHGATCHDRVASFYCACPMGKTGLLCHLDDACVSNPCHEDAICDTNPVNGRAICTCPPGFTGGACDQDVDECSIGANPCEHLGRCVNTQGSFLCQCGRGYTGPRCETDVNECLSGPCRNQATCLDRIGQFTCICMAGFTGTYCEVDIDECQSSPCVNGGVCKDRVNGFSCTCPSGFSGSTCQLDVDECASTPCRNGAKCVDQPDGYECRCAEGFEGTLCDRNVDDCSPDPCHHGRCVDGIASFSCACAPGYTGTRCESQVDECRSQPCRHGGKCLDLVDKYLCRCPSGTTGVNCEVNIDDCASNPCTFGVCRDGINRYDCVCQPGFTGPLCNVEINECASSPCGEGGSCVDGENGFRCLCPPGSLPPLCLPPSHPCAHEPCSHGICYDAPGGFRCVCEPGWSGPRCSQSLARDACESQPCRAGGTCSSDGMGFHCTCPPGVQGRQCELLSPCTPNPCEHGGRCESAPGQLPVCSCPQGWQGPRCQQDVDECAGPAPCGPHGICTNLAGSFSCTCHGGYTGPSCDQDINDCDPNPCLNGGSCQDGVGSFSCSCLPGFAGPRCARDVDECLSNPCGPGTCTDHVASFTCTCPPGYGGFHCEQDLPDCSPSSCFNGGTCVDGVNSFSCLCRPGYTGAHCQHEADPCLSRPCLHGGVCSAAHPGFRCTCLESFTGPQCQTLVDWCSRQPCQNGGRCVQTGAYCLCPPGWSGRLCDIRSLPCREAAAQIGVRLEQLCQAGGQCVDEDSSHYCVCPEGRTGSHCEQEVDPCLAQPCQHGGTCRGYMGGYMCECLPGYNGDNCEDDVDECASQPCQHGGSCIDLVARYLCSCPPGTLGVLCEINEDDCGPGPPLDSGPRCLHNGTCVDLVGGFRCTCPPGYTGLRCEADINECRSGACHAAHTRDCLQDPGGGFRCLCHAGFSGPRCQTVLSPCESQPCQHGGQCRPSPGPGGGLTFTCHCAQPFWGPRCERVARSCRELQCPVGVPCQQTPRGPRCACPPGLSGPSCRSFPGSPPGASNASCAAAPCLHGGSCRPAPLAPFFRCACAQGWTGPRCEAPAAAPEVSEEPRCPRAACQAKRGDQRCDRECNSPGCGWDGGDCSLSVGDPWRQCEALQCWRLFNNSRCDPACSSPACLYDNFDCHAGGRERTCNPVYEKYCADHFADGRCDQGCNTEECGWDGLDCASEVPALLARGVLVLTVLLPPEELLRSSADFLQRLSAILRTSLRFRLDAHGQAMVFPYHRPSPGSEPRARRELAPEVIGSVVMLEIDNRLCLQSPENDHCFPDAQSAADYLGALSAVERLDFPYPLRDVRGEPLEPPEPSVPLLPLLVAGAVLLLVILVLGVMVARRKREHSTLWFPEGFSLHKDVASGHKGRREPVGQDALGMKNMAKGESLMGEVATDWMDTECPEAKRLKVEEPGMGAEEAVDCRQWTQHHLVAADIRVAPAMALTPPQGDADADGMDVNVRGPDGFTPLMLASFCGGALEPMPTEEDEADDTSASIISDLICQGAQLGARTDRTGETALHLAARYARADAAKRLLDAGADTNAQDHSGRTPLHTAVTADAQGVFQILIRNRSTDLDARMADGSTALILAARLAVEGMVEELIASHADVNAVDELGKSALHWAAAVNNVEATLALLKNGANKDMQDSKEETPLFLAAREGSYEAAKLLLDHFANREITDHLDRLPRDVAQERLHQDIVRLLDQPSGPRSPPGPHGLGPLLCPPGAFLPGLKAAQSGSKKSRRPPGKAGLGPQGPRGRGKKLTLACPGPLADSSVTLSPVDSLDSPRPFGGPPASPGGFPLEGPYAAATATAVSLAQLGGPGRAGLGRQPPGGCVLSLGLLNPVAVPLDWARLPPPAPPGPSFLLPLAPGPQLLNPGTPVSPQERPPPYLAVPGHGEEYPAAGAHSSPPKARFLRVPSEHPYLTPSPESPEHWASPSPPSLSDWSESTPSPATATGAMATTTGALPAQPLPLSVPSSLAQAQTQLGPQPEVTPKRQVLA
Sequence of Epidermal growth factor receptor (Homo sapiens) (P00533 whole entry, looked up): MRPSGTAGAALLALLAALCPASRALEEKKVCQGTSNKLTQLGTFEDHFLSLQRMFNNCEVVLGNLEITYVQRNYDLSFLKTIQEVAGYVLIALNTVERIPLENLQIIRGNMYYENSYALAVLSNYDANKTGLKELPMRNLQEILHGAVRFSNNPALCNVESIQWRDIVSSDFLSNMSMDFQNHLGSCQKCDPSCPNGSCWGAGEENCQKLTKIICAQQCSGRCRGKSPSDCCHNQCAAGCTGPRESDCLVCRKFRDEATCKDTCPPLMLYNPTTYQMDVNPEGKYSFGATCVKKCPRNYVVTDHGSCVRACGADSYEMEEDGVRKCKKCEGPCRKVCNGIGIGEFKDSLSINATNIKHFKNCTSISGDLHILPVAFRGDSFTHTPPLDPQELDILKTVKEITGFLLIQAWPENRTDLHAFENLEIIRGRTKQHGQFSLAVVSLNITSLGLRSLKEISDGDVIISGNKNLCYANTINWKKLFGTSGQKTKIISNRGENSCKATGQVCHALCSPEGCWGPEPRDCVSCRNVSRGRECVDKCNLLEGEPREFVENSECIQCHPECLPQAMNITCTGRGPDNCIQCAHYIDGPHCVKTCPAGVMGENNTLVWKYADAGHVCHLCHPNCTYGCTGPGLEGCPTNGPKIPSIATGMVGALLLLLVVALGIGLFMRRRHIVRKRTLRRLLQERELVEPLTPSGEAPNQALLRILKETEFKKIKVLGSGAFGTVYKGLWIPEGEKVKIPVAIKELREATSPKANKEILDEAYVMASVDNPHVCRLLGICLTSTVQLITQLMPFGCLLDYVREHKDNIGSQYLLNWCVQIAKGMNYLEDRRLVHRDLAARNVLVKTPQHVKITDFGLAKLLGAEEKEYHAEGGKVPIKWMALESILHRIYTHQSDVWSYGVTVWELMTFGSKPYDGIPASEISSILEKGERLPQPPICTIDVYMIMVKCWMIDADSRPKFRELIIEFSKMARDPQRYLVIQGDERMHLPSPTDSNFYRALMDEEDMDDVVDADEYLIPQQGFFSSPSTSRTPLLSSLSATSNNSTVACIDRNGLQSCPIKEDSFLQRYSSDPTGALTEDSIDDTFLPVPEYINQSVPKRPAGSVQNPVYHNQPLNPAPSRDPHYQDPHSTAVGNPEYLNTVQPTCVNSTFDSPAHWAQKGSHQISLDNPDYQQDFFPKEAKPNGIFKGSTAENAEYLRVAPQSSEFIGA
Sequence of Dickkopf-related protein 1 (Homo sapiens) (O94907 whole entry, looked up): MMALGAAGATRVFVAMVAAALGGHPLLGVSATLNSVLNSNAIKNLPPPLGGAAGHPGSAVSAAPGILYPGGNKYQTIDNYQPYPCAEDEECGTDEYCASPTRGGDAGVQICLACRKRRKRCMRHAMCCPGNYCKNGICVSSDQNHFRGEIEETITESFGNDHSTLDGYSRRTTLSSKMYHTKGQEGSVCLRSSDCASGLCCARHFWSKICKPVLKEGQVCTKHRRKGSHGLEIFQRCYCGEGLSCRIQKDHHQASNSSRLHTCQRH
Sequence of Torsin-1A-interacting protein 2 (Homo sapiens) (Q8NFQ8 whole entry, looked up): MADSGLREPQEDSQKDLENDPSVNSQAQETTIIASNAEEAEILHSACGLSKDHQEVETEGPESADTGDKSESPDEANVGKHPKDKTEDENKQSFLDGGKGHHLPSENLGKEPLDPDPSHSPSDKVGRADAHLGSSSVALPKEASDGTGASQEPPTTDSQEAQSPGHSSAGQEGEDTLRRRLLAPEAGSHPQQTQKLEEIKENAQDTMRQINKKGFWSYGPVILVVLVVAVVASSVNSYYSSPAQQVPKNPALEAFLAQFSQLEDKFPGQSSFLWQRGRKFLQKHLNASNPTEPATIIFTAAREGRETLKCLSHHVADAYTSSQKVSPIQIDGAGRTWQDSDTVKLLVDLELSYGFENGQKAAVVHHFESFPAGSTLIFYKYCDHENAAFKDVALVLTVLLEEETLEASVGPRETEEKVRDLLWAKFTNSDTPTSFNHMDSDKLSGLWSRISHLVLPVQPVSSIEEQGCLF
Sequence of Follistatin-related protein 3 (Homo sapiens) (O95633 whole entry, looked up): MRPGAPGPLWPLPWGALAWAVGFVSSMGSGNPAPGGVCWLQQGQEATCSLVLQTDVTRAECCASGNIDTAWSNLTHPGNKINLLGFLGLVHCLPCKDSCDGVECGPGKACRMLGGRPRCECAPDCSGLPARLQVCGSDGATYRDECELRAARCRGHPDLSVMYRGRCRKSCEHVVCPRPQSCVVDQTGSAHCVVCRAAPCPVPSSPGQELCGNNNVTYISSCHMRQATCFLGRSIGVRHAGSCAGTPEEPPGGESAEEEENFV
Sequence of Fibroblast growth factor 10 (Homo sapiens) (O15520 whole entry, looked up): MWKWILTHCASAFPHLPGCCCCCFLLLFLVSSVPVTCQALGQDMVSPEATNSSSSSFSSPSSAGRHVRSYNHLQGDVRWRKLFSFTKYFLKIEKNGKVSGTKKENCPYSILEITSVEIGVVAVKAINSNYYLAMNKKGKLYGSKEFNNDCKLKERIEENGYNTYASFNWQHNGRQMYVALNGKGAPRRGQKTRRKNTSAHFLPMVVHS

Compound | composite z-score [1] | z-score [2] | z-score [3] | z-score [4] | composite z-score [5] | z-score [6] | composite z-score [7] | composite z-score [8] | composite z-score [9] | composite z-score [10] | composite z-score [11] | composite z-score [12] | composite z-score [13] | z-score [14] | composite z-score [15] | composite z-score [16] | composite z-score [17] | composite z-score [18] | composite z-score [19] | composite z-score [20]
COC(=O)[C@@]1(Cc2ccc(OC)cc2)[C@H]2c3cc(C(=O)N(C)C)n(Cc4c(OC)[nH]cc(C)c4=O)c3C[C@H]2CN1C(=O)c1ccccc1 | -0.386 | -1.88 (inactive) | 0.349 (inactive) | -0.464 (inactive) | 3.62 | -0.252 (inactive) | -0.0404 | -0.0598 | 0.145 | 0.487 | 1.04 | 1.8 | 0.628 | -1.07 (inactive) | 0.0004 | -0.208 | 0.197 | 0.037 | -0.41 | 1.23
CCOC(=O)C[C@H]1[C@H](OC(=O)Cc2ccc3c(c2)OCO3)[C@@H](NC(=O)C2CCCCC2)c2cc(OCCCO)ccc2N1C(=O)Cc1ccc(OC)cc1 | 1.19 | -1.74 (inactive) | -0.38 (inactive) | -0.558 (inactive) | 1.89 | 1.21 (inactive) | -0.0313 | 0.509 | 0.892 | -0.0234 | 0.17 | -0.244 | -0.214 | -1.6 (inactive) | 0.919 | 0.646 | 0.252 | 0.297 | 0.316 | 0.561
[N-]=[N+]=NCc1ccccc1C[C@]1(C(=O)NCC(O)CO)N=C(c2ccc(OCCCO)cc2)O[C@H]1c1ccccc1N=[N+]=[N-] (stereo not given in full) | -0.384 | 0.727 (inactive) | 0.325 (inactive) | 2.77 (inactive) | 2.61 | 1.02 (inactive) | 0.679 | -0.761 | -0.25 | 0.428 | 0.3 | 1.38 | 1.1 | -1.58 (inactive) | 0.0684 | 0.091 | -0.166 | -0.318 | -0.894 | 0.967
C#CCN(C(/C=C/c1ccccc1)CO)C(C(=O)O)c1ccccc1 (stereo not given) | -1.05 | 0.339 (inactive) | -1.13 (inactive) | 0.148 (inactive) | -0.595 | 2.19 (inactive) | -0.0849 | 0.274 | -0.715 | -0.101 | -0.211 | -0.285 | -0.447 | -1.89 (inactive) | 0.0698 | -0.953 | -0.0139 | -0.435 | 0.122 | -0.99
C=C[C@@H](COC(C)=O)N(Cc1ccccc1[N+](=O)[O-])S(=O)(=O)c1ccc(Br)cc1 | 0.61 | -3.84 (inactive) | -2.76 (inactive) | -0.748 (inactive) | 1.43 | 1.91 (inactive) | -0.297 | 1.1 | 0.945 | 0.212 | 1.31 | 0.278 | -0.0205 | -2.18 (inactive) | 0.863 | 1.16 | 1.2 | 1.39 | 1.82 | 1.16
CS(=O)(=O)CCOC(=O)C1=CC(c2ccc(CO)cc2)=CC(C2CC2)N(Cc2cc3c(cc2Br)OCO3)C=C1C(=O)OCCS(C)(=O)=O (stereo not given) | 1.47 | -0.938 (inactive) | -6.09 (inactive) | -0.247 (inactive) | 2.83 | 0.514 (inactive) | 0.17 | 0.782 | 0.929 | 0.0796 | 0.848 | 0.296 | 0.351 | 0.883 (inactive) | 1.08 | 1.18 | 0.425 | 0.932 | 0.391 | 0.701
